Compound activity deposited in PubChem BioAssay by National Center for Advancing Translational Sciences (NCATS).
D1 PAM – Potentiators of Human D1 Dopamine Receptor: qHTS. HEK293 TREx D1 cells, calcium flux, dopamine EC20 potentiation. potentiation, % at 10 µM. hit rate 0.036% among 360,000. AID 504651, 2011; in the data active = potentiation above about 30%
TRHR agonist-1 – qHTS for Small Molecule Agonists and Allosteric Enhancers of Human TRH Receptor: Primary Screen for Agonists | TRHR cells, calcium flux fluo-8, FDSS agonist mode | activation, % at 2 µM | hit rate 0.18% among 360,000 | AID 493084, 2011
Target sequence (P34981 whole entry, looked up): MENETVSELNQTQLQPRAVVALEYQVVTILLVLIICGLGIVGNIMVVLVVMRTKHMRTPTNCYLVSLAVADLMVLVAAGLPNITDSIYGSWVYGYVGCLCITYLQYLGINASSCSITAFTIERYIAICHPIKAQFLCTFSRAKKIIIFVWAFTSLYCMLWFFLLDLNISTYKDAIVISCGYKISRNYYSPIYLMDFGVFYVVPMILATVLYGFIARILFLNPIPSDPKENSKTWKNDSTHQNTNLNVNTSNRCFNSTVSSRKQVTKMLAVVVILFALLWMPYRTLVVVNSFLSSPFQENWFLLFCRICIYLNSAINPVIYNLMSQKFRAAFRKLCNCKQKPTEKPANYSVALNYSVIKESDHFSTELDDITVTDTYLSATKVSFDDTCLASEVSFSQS
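Steps: seed TRHR cells overnight; add fluo-8 no-wash Ca dye, RT 30 min–1.5 h; record 10 s baseline; pin-transfer compounds; monitor fluorescence 1 cycle/s for the agonist window. Calcium increases flag candidate agonists.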
D1 antagonist – Antagonist of Human D 1 Dopamine Receptor: qHTS; D(1A) dopamine receptor (Homo sapiens), P21728; HEK293 TREx D1 cells, calcium flux, dopamine EC80; stronger effect = lower value; activity change, negative = inhibition, % at 10 µM; hit rate 3.2% among 360,000; AID 504652, 2011; in the data active = activity change below about -30%
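After overnight tetracycline induction at 30 C, force-coupled D1 HEK293 cells took up a no-wash calcium dye at room temperature. Compounds were added and monitored 180 s, and the response to EC80 dopamine was then recorded.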
TRHR enhancer-1 – qHTS for Small Molecule Agonists and Allosteric Enhancers of Human TRH Receptor: Primary Screen for Enhancers | Thyrotropin-releasing hormone receptor (Homo sapiens), P34981 | TRHR cells, fluo-8 calcium fluorescence, EC20 TRH enhancement | enhancement, % at 2 µM | hit rate 0.66% among 360,000 | AID 493056, 2011; in the data active = enhancement above about 30%
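TRHR-expressing cells loaded with fluo-8 calcium dye were read kinetically (ex 480/em 530) during compound addition, then stimulated with an EC20 of TRH (10 nM final). Enhancement of the Gq-mediated intracellular calcium response was scored.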
D1 ag – Allosteric Agonists of the Human D1 Dopamine Receptor: qHTS; HEK293 T-REx D1 cells, calcium flux, agonist mode; AID 504660, 2011; hit rate 1% among 360,000; D(1A) dopamine receptor (Homo sapiens), P21728; activation, % at 2 µM
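Tetracycline-induced HEK293 TREx D1 cells, force-coupled to calcium signalling, were dye-loaded with a no-wash calcium kit. Compound was pin-added after a 10 s baseline. Fluorescence was read kinetically at 1 cycle/s for 180 s, with calcium rises flagged as agonism.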
TRHR enhancer-2 – qHTS for Small Molecule Agonists and Allosteric Enhancers of Human TRH Receptor: Confirmation Screen for Enhancers; activity change, negative = inhibition, % at 46.1 µM; 970 tested, under 10 active; TRH receptor cell assay, enhancer confirmation qHTS; shares compounds with TRHR enhancer-1; AID 493076, 2011; active = well fitted curve in the direction sought with a large enough effect; inconclusive = small, poorly fitted or top-dose-only effect, or another doubt; inactive = no such curve, though single readings can be large; an effect the other way counts as inactive or inconclusive;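 note: compound effect scored on response to added TRH at EC20 of 10 nM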
TRHR agonist-2 – qHTS for Small Molecule Agonists and Allosteric Enhancers of Human TRH Receptor: Confirmation Screen for Agonists; shares compounds with TRHR enhancer-1; hit rate 8% among 970; TRHR-expressing cells, agonist activation read-out; Potency, µM (titrated, usually from 46.1 µM), usual class: activators; AID 493078, 2011; active = well fitted curve in the direction sought with a large enough effect; inconclusive = small, poorly fitted or top-dose-only effect, or another doubt; inactive = no such curve, though single readings can be large; an effect the other way counts as inactive or inconclusive; note: nearly all actives have a fitted effect of over 75% in size
Large screens that a line does not name were inactive (follow-up assays come after a bar, where shown); ! = not active in a repeat. Only some compounds are listed: those with a hit (about 4.6% of all), similar ones and a draw of the others. Cut-off read from the data, not from the text of the source, unless noted: active = activation above about 30%; inactive = the rest.

O=C(NCCCn1ccnc1)/C(=C/c1ccc(Cl)cc1)NC(=O)c1ccccc1	none (no result: D1 PAM)
CC(C)CCNC(=O)c1csc2c1CCCCC2	none
Cc1ccc2[nH]c(=O)c3cc(C(=O)NCCc4ccc(Cl)cc4)sc3c2c1	TRHR enhancer-1 57 | TRHR enhancer-2 inactive | TRHR agonist-2 inactive
CN1C(=O)c2cccc(NCCCN3C(=O)c4ccccc4C3=O)c2C1=O	none
O=C(NCCc1ccc(Cl)cc1)c1cc(-c2ccccn2)nc2ccccc12	TRHR enhancer-1 49 | TRHR enhancer-2 inactive | TRHR agonist-2 inactive
Cc1ccc2c(c1)/C(=C/c1ccccc1C)C(=O)N2	D1 antagonist -31.3
Nc1nc(SCC(=O)N2CCOCC2)[nH]c(=O)c1-c1ccccc1	TRHR enhancer-1 65 | TRHR enhancer-2 inactive | TRHR agonist-2 inactive
O=C(CSc1ccccc1C(=O)NCc1ccccc1)NC1CCCCCCC1	D1 antagonist -84
Cc1cc(Cl)ccc1NC(=S)NCCc1ccc(Cl)cc1	none
CCOc1ccc(NS(=O)(=O)c2ccc(C(=O)NCC(c3ccco3)N3CCCC3)cc2)cc1 (stereo unspecified)	D1 ag 54 (no result: D1 PAM)
CC1CCCCN1CCCNC(=O)c1cc(Sc2ccc(Cl)cc2)nc2ccccc12 (stereo unspecified)	none
COc1ccccc1NC(=O)CC1COc2ccccc2O1 (stereo unspecified)	TRHR enhancer-1 47 | TRHR enhancer-2 inactive | TRHR agonist-2 inactive
O=C(NCCCN1CCN(c2cccc(Cl)c2)CC1)C1CCC(=O)N1Cc1ccccc1Cl (stereo unspecified)	D1 antagonist -38.3
CCc1nnc(NS(=O)(=O)c2ccc(NC(=S)NC(=O)/C=C/c3ccc(OC)cc3)cc2)s1	D1 antagonist -30.1
COc1ccc(S(=O)(=O)Nc2cccc(-c3ccc(N4CCC(C)CC4)nn3)c2)cc1OC	none
COc1cc2ccccc2cc1C(=O)Nc1ccc2oc(-c3ccc(Cl)cc3)nc2c1	none
O=C(N/N=C/c1sc2ccccc2c1O)c1ccccc1	TRHR agonist-1 38, D1 ag 60 | TRHR enhancer-2 inactive | TRHR agonist-2 21µM
COc1ccc(CC(=O)OCC(=O)N2CCCc3ccccc32)cc1	D1 antagonist -41
O=C(NCCc1ccc(Cl)cc1)c1cc(-c2ccncc2)nc2ccccc12	none
COc1ccc(N(C)S(=O)(=O)c2cccc(C(=O)NCC3CCCO3)c2)cc1 (stereo unspecified)	none
COc1ccc(Cl)cc1NC(=O)Cn1nc(Cc2ccncc2)c2ccccc2c1=O	none
COc1ccc(/C=C/C(=O)Nc2nc3n(n2)C(c2ccc(F)cc2)C=C(c2ccccc2)N3)cc1 (stereo unspecified)	none
CCN(c1ccccc1)S(=O)(=O)c1nnc(NC(=O)C(C)Oc2ccccc2)s1 (stereo unspecified)	none
COc1ccc(-c2cc(C(=O)NCCN3CCOCC3)c3cc(C(C)C)ccc3n2)cc1	TRHR enhancer-1 47 | TRHR enhancer-2 inactive | TRHR agonist-2 inactive
Cc1cc(C=C2C(=O)c3ccccc3C2=O)c(C)n1-c1ccc(C(=O)O)cc1	TRHR enhancer-1 49 | TRHR enhancer-2 inactive | TRHR agonist-2 inconclusive
COc1ccccc1CNC(=O)Cn1ncc2c(C)n(Cc3ccccc3Cl)c(C)c2c1=O	none
Cc1cccc(C)c1NC(=O)CSc1nc2ncccc2o1	none
CC(C)N(Cc1ccccc1)S(=O)(=O)c1ccc(Cl)nc1	D1 antagonist -40.7
Cc1c(C)c2ccc(O)c(CN3CCN(C)CC3)c2oc1=O	none
